Data taken from PubChem BioAssay.

What follows are molecules tested against NADPH oxidase 2 (Homo sapiens) (UniProt P04839) (assay: compounds shifting NOX2 Amplex Red fluorescence – cell-based, HEK293-NOX2, PMA-stimulated, NOX inhibitor project, primary screen (AID 1159; note: test concentration not given here)). Conditions: 45 min, higher = more signal, called active from +8 up or from −8 down.
NADPH oxidase 2 (Homo sapiens), sequence (P04839 whole entry, looked up): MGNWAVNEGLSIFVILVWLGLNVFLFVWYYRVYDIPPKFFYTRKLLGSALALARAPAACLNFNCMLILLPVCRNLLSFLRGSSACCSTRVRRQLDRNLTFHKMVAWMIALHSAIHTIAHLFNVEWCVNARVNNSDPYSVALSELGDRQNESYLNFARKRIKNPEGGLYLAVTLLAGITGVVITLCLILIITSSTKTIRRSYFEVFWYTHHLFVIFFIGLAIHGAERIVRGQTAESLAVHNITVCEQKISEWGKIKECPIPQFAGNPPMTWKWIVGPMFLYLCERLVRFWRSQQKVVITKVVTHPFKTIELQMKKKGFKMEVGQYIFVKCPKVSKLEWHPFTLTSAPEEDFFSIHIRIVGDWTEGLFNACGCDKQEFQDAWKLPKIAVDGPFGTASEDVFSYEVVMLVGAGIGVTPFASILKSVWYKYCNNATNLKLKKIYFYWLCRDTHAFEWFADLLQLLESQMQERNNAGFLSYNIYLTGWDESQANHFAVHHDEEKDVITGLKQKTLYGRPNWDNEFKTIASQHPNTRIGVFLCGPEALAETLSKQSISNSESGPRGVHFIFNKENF

z-score, inactive:
C[N+](C)(C)CCCC[C@@H]1NC(=O)[C@@H]2C[C@H](C(=O)O)[C@H](c3cccc(OCCO)c3)N2C1=O 1.83, COCCOC(=O)N1C(=O)[C@@]2(c3cc(C#CCC(C(=O)OC)C(=O)OC)ccc31)[C@H](c1ccc(OCCO)cc1)N1[C@H](c3ccccc3)[C@H](c3ccccc3)OC(=O)[C@H]1[C@@H]2C(N)=O 2.17, Cc1cc(C)c(C(O)C2C=CC3C(=O)N(c4ccccc4)C(=O)C3N2Nc2ccc([N+](=O)[O-])cc2)c(C)c1 (centres undefined) -0.305, O=C(CS)NCCCCCNC(=O)[C@@H]1C[C@@H]2C(=O)N3CCC[C@H]3C(=O)N2[C@@H]1c1ccc(O)cc1 0.927, C[C@@H]1ON(c2ccccc2)[C@H](c2ccccc2)[C@H]1C(=O)N1C(=O)OC[C@H]1Cc1ccccc1 0.0547, [N-]=[N+]=Nc1ccccc1[C@@H]1OC(c2ccc(OCCCO)cc2)=N[C@]1(CCS(=O)(=O)c1ccccc1)C(=O)NCc1ccccc1 -1.86, COc1ccc([Si](C)(C)[C@@H]2[C@@H](CC(=O)N(CCO)Cc3ccccc3)O[C@]3(C(=O)N(Cc4ccc(N5CCOC5=O)cc4)c4ccccc43)[C@H]2C)cc1 0.566, COc1ccccc1CN1C(=O)c2ccccc2[C@@H](C(=O)NCC(C)C)[C@@H]1c1ccc(CO)cc1 1.78, COC(=O)[C@@]1(Cc2ccc(F)cc2)[C@@H]2[C@@H](CC(=O)[C@H]2CC(=O)C(=O)N2CCCC2)CN1C(=O)c1ccccc1 0.67
